Reference: PubChem BioAssay
Activity calls are given as the source filed them.

Assay: small-molecule microarray binders of probe aXIP, primary screen, biochemical, NeuroSMM set, 635/667 nm fluorescence (AID 1119);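 also: probe is the protein aXip251-270 applied at 1 µg/mL to compound-printed slides; binding of probe to printed compounds measured as 667 nm fluorescence plus signal to noise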
Conditions: higher = more signal, called active from +8 up or from −8 down

Composite Z-score, inactive:
CCOC(=O)C[C@H]1[C@H](OC(=O)c2ccccc2-c2ccccc2)[C@@H](NC(=O)c2ccc(-c3ccccc3)cc2)c2cc(OCCCO)ccc2N1C(=O)c1ccc2ccccc2n1 0.367, C=CCC(OC(C)=O)[C@@H]1[C@@H](N(Cc2ccc(-c3ccccc3)cc2)C(=O)Cc2ccc(F)cc2)c2cc(OCCCO)ccc2N1C(=O)Cc1ccc(OC)cc1 (stereo not given in full) -0.101, O=C(NCC(F)(F)F)[C@@H]1c2ccccc2C(=O)N(Cc2ccc(OC(F)(F)F)cc2)[C@H]1c1ccc(CO)cc1 -0.348, COC(=O)CCCCCCC(=O)Nc1ccc(NC(=O)CCCC[P+](c2ccccc2)(c2ccccc2)c2ccccc2)cc1 0.0895, CCCCCCc1nc(C2CC2)cc2c1[Si](C(C)C)(C(C)C)OC2 0.289, O=C1O[C@H](c2ccccc2)[C@H](c2ccccc2)N2[C@H]1[C@@H](C(=O)Nc1nc3ccccc3s1)[C@]1(C(=O)Nc3ccccc31)[C@H]2c1ccc(OCCO)cc1 -0.393, C=C(/C(=C/C[C@H](OC(=O)c1ccncc1)c1ccc(CO)o1)c1cc(C(=O)OC)ccc1OC)C(C)C -0.442, CN(C)C(=O)[C@@]1(CCS(=O)(=O)c2ccccc2)N=C(c2ccc(OCCCO)cc2)O[C@H]1c1ccccc1 1.19, O=C1OCCC/C=C\[C@H]2OC34C=CCN(CCN5CCOCC5)C(=O)[C@H]3N(CCCCCCO)C(=O)[C@@H]4C12 (stereo not given in full) 1.02, O=C1C2C=CC(C(O)c3ccc(Br)cc3)N(Nc3ccccc3F)C2C(=O)N1c1ccccc1 (stereo not given) 0.0051, CCCCC(=C=CC[C@@H](O)c1ccccc1OCCO)C[C@@H](O)COCc1ccccc1 -0.0202, O=C1O[C@@H](c2ccccc2)[C@@H](c2ccccc2)N2[C@@H](c3ccc(O)cc3)[C@]3(C(=O)Nc4ccc(C#CC5=CCCCC5)cc43)[C@@H](C(=O)NC[C@H](O)c3ccccc3)[C@H]12 0.486, NC(=O)NCC#Cc1ccc2c(c1)[C@]1(C(=O)N2)[C@H](C(=O)NC[C@H](O)c2ccccc2)[C@H]2C(=O)O[C@H](c3ccccc3)[C@H](c3ccccc3)N2[C@@H]1c1ccc(OCCO)cc1 0.491, CC(C)N1CC=CC23O[C@@H]4C=CCOC(=O)[C@@H]4[C@H]2C(=O)N(CCCO)[C@@H]3C1=O (stereo not given in full) 2.17, N#Cc1ccc(C(O)C2C=CC3C(=O)N(c4ccccc4)C(=O)C3N2Nc2ccccc2)cc1 (stereo not given) 0.115, CCCCN1CC=CC23O[C@@H]4/C=C\CCC(C)OC(=O)C4[C@H]2C(=O)N(C(CO)C(C)C)[C@@H]3C1=O (stereo not given in full) 0.443, C=CCN1Cc2ccccc2[C@H]2OC(c3ccc(OCCCO)cc3)=N[C@@]2(CC=C)C1=O 0.911, CC(CO)N1C(=O)[C@@H]2[C@H]3C(=O)OCC=C[C@H]3OC23C=CCN(CCN2CCOCC2)C(=O)[C@@H]13 (stereo not given in full) -0.0888, CCCCCCc1nc(-c2cc(C)c(OC)c(C)c2)c(C)c2c1[Si](C(C)C)(C(C)C)OC2 0.792, C=C(COC)/C(=C/C[C@H](OC(=O)c1ccncc1)c1ccccc1OCCO)c1cnc2ccccc2c1 0.431, CO[C@H]1O[C@H](CO)[C@@H](OC(=O)Nc2ccc3c(c2)OCO3)[C@H](OC(=O)c2cc3ccccc3[nH]2)[C@H]1OC(=O)c1cc2ccccc2[nH]1 0.993, O=C1N(Cc2ccccc2)c2ccccc2[C@@H]2OC(c3ccc(OCCCO)cc3)=N[C@]12Cc1ccccc1 -0.296, CCOC(=O)c1ccc(NC(=O)O[C@H]2[C@H](OC(=O)Nc3ccc4c(c3)OCO4)[C@@H](OC(=O)Nc3ccc4c(c3)OCO4)[C@@H](OC)O[C@@H]2CO)cc1 0.805, C=CCC(OC(C)=O)[C@@H]1[C@@H](N(Cc2cccc3ccccc23)C(=O)Cc2ccc(OC)cc2)c2cc(OCCCO)ccc2N1C(=O)c1ccc2ccccc2n1 (stereo not given in full) 0.397, COCCCNC(=O)[C@@]1(Cc2ccccc2CN=[N+]=[N-])N=C(c2ccc(OCCCO)cc2)O[C@H]1c1ccccc1 0.443, COC(=O)[C@@]1(Cc2ccccc2)[C@H]2c3cc(C(=O)N(C)C)n(CCc4ccc(O)c(OC)c4)c3C[C@H]2CN1C(=O)c1ccccc1 -0.372, CN1C(=O)C2C=CC(C(O)COCc3ccccc3)N(N(c3ccccc3)c3ccccc3)C2C1=O (stereo not given) 0.453, CC(c1ccccc1)C(O)C1C=CC2C(=O)N(c3ccccc3)C(=O)C2N1Nc1ccc([N+](=O)[O-])cc1 (stereo not given) -0.122, [N-]=[N+]=NCc1ccccc1[C@H]1OC(c2ccc(OCCCO)cc2)=N[C@@]1(CCS(=O)(=O)c1ccccc1)C(=O)N1CCCCC1 0.32, [N-]=[N+]=Nc1ccccc1C[C@]1(C(N)=O)N=C(c2ccc(OCCCO)cc2)O[C@H]1c1ccccc1N=[N+]=[N-] -0.199, COc1cc(CO)cc(I)c1O[C@H]1C=C(C(=O)NCCO)C[C@@H](NCc2ccc(F)cc2)[C@@H]1O 0.328, CCCC[C@@H]1C[C@H]1[C@@H](NC(=O)c1cccs1)c1ccc(C(F)(F)F)cc1 -0.496, COCCOC(=O)N1C(=O)[C@@]2(c3cc(C#CC4=CCCCC4)ccc31)[C@H](C(N)=O)[C@H]1C(=O)O[C@H](c3ccccc3)[C@H](c3ccccc3)N1[C@@H]2c1ccccc1OCCO -0.0254, O=C1OCCC=C[C@H]2OC34C=CCN(Cn5nnc6ccccc65)C(=O)[C@H]3N(CCCCCCO)C(=O)[C@@H]4C12 (stereo not given in full) 0.688, Cc1ccc(S[C@]2(C(=O)O)CC(=O)N(Cc3cc(C(F)(F)F)cc(C(F)(F)F)c3)[C@@H]2c2ccc(CO)cc2)cc1 -0.483
